This is an account of results in PubChem BioAssay (Tox21).

The structures appear in SMILES notation. Inconclusive results are not listed. Entries that show only a call come without a potency. Active and inactive are the calls of the source. Calls come from the whole dose curve; as a rule, active = well fitted cell-killing curve with a large enough effect in the repeat runs; inconclusive = weak or mixed curves, or effect the other way; inactive = flat fitted curve, though single readings scatter.

A short description of the experiment: cAMP Responsive Elements (CRE) small molecule antagonists, cell-based qHTS assay: qHTS cell viability counter screen (AID 2060913). Note: nearly all actives have a fitted effect of over 40% in size. The note with it: CRE-bla HEK293T viability, CellTiter-Glo luminescence, 5 h; series mostly up to 92.4 µM. The method in brief: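 HEK293T CRE-bla, 2,000 cells/well, 18 h preincubation; cpd in DMSO + NKH477 0.25 uM final, 3 h 37 C/5% CO2; LiveBLAzer 2 h RT, then CellTiter-Glo 30 min RT, luminescence.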
For `Oc1ccc(Cc2ccccc2)cc1`, the Potency result was “inactive”. `S=P(N1CC1)(N1CC1)N1CC1`: the Potency entry is “inactive”.

As to `c1ccc2cc3c4ccccc4c4ccccc4c3cc2c1`, the Potency result is “inactive”. `Cc1ncc([N+](=O)[O-])n1C`: the Potency entry was “inactive”. Take `C/C=C/C(=O)O`: the Potency result was “inactive”. For `CC(C)CCO`, the Potency result is “inactive”.

For `O=S(=O)(O)CO`, the Potency result is “inactive”. Regarding `O=[N+]([O-])c1cc([N+](=O)[O-])c2ccc(S(=O)(=O)O)cc2c1O`, the Potency result is “inactive”. On to `Cc1cn[nH]c1`, for which the Potency result is “inactive”.

In the case of `CC[Si](OC(C)=O)(OC(C)=O)OC(C)=O`, the Potency entry was “inactive”. Regarding `CC(C)(CO)C(O)C(=O)NCCCO` (stereo not drawn), the Potency result is “inactive”. The same measure for `C[C@]12CC[C@@H]3c4ccc(O)cc4C[C@@H](CCCCCCCCCS(=O)CCCC(F)(F)C(F)(F)F)[C@H]3[C@@H]1CC[C@@H]2O` (stereo partly drawn): “inactive”; for `OC1C(O)C(O)C(O)C(O)C1O` (stereo not drawn): “inactive”; for `CC(=O)c1cnccn1`: “inactive”. In the case of `O=C(O)[C@H](O)[C@@H](O)[C@H](O[C@@H]1O[C@H](CO)[C@H](O)[C@H](O)[C@H]1O)[C@H](O)CO`, the Potency result is “inactive”. As for `Cc1ccc(S(=O)(=O)NC(=O)NN2CCCCCC2)cc1`, the Potency result was “inactive”.

`CCCN1C[C@H](CSC)C[C@@H]2c3cccc4[nH]cc(c34)C[C@H]21`: the Potency result is “inactive”. The same measure for `Cc1cc(N)n(-c2ccccc2)n1`: “inactive”; for `CC(=O)OC/C=C(/C)CCC=C(C)C`: “inactive”; for `O=C(O)c1cccc(Cl)n1`: “inactive”.

With `CC(Cc1ccccc1)(NC(=O)CN)c1ccccc1` (stereo not drawn), the Potency entry is “inactive”. Take `CCOC(=O)Cn1c(=O)sc2cccc(Cl)c21`: the Potency entry is “inactive”. Consider `CCOC(=O)C1=C(C)NC(C)=C(C(=O)OC)C1c1cccc([N+](=O)[O-])c1` (stereo not drawn), for which the Potency entry was “inactive”.
